D2 PAM-1 – positive allosteric modulators of human D2 dopamine receptor. potentiation, % (concentration not given with the values). hit rate 0.23% among 360,000. DiscoveRx D2 beta-arrestin cells, luminescence, 90 min; 100% = 57 uM dopamine signal. AID 624464. P14416; in the data active = potentiation above about 50%; inconclusive = mostly about 30% to 49%
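PathHunter beta-arrestin assay in DiscoveRx D2 cells. Compounds were added with an EC20 of dopamine (50 nM final) for 90 min at 37 deg C. Luminescence was read 1 h after detection reagent, with 57 uM dopamine as the EC100 control.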
D2 ag-1 – activates the human D2 dopamine receptor; hit rate 0.084% among 360,000; DiscoveRx PathHunter D2 beta-arrestin, luminescence, 90 min; 100% = 57 uM dopamine signal; P14416; activation, % (no concentration beside the values); in the data active = activation above about 40%; inconclusive = between about 15% and that limit
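DiscoveRx PathHunter D2 beta-arrestin cells (2,100/well) attached overnight, then compound-stimulated 90 min at 37 C in HBSS/10 mM HEPES/0.1% Tween-20 buffer; beta-galactosidase complementation read by luminescence after 1 h at ambient temperature. Dopamine 57 uM final (EC100) as control.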
D2 ag-2 – agonists of human D2 dopamine receptor; P14416; HEK293 T-REx D2 cells, calcium flux agonist mode; activation, % at 2 µM; hit rate 0.53% among 340,000;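 active = activation over 3 SD above normal in the single-dose calcium agonist read, cut at about 30% in these data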
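Tetracycline-induced HEK293 Trex cells with D2 receptor force-coupled to calcium signaling, plated overnight at 30 C and loaded with no-wash calcium dye. Calcium flux read kinetically for 180 s after compound addition; responses flag agonists.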
D2 antagonist – antagonizes the human D2 dopamine receptor | hit rate 2% among 340,000 | AID 485344 | inhibition, % at 10 µM | P14416 | HEK293 TREx D2 cells, calcium flux, dopamine EC80; in the data active = inhibition above about 30%; inactive = below that, where a call was filed
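Read-out: kinetic calcium fluorescence (1 cycle/s) in inducible HEK293 T-REx D2 cells after an EC80 dopamine addition that followed 180 s compound preincubation. Loss of the dopamine response indicates antagonism.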
D2 PAM-2 – D2 dopamine receptor (human) potentiation; HEK293 T-REx D2, calcium flux, EC20 dopamine potentiation; potentiation, % at 10 µM; hit rate 0.34% among 340,000; AID 485347;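 active = potentiation over 3 SD above the plate norm, cut at about 30% in these data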
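Tetracycline-induced HEK293 T-REx cells force-coupled to calcium signalling expressed D2; compounds were pin-added after a 10 s baseline, read kinetically 180 s, then an EC20 dopamine challenge followed with a further 180 s calcium read.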
D3 ag – D3 receptor agonism confirmed, beta-arrestin readout; hit rate 4% among 2,300; shares compounds with D2 ag-2; Potency, µM (titrated, usually from 76.9 µM), most hits filed as activators; DiscoveRx D3 beta-arrestin cells, luminescence, 90 min; also: nearly all actives have a fitted effect of over 70% in size
Target sequence (P35462 whole entry, looked up): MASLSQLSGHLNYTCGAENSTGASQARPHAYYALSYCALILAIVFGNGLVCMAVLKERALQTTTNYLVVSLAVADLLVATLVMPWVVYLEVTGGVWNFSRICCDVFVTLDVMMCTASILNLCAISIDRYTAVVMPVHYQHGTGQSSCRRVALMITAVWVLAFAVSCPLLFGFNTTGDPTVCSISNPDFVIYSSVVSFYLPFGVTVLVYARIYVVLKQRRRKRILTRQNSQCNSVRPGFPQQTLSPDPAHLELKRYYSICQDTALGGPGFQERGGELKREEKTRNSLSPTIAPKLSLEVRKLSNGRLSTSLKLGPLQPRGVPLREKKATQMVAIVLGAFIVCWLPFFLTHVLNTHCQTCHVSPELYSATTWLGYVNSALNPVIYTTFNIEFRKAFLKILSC
D2 ag-3 – activates human D2 dopamine receptor in D3 counterscreen | shares compounds with D2 ag-2 | DiscoveRx PathHunter D2 beta-arrestin, luminescence, 90 min; response scale: percent relative to full dopamine signal | Potency, µM (doses to about 76.9 µM), most hits filed as activators | hit rate 5.9% among 2,300; also: nearly all actives have a fitted effect of over 70% in size
Of the large screens only hits and unclear results are named; the others gave an inactive call (follow-up assays come after a bar, where shown). A selection: hits, their analogues and other compounds. The true share with any hit is near 2.4%. Unless noted, calls follow the shape of the dose curve; as a rule, active = well fitted activation curve with a large enough effect; inconclusive = small, poorly fitted or top-dose-only effect; inactive = flat fitted curve, though single readings scatter.

CC(C)n1cc(C(=O)c2ccccc2O)cc(C#N)c1=O	none
CC(C)(C)OC(=O)N1CCC(c2c(C(=O)N3CCC(c4ccccc4)C3)cnn2-c2cccc(Cl)c2)CC1 (stereo unspecified)	none (no result: D2 PAM-1, D2 ag-1, D2 ag-2, D2 antagonist)
COC(=O)[C@H](Cc1ccccc1)NS(=O)(=O)N[C@@H](Cc1ccccc1)C(=O)OC	none | D3 ag inactive | D2 ag-3 inactive
CC(CCc1ccccc1)NCc1cccc2ccccc12 (stereo unspecified)	D2 ag-2 57, D2 antagonist 32 | D3 ag inactive | D2 ag-3 inactive
COc1ccccc1N1CCN(CC(C)N(C(=O)C2CCCCC2)c2ccccn2)CC1 (stereo unspecified)	D2 ag-2 40.3, D2 antagonist 82.1 | D3 ag inactive | D2 ag-3 inactive
CCOc1ccccc1NC(=O)Cc1csc(COc2cccc(C)c2)n1	none (no result: D2 PAM-1, D2 ag-1, D2 antagonist)
CCCCNC(=O)C(CC)(ONc1ccccc1C(F)(F)F)c1ccccc1 (stereo unspecified)	none | D3 ag inactive | D2 ag-3 inactive
CCC(=O)c1ccc(OCC(O)CN2CCN(c3ccccn3)CC2)cc1 (stereo unspecified)	D2 ag-1 60.4, D2 ag-2 79.7, D2 antagonist 73.6 | D3 ag 0.891µM | D2 ag-3 2µM
COCCNC(=O)CSCc1c(F)cccc1Cl	none
c1ccc(N2CCN(Cc3ccsc3)CC2)nc1	D2 PAM-1 101, D2 ag-1 66, D2 ag-2 76, D2 antagonist 84 | D3 ag inconclusive | D2 ag-3 0.71µM
S=C(NCc1ccccc1)NC1CCCCC1	none
COc1ccc(NC(=O)CN(C)C(=O)C2CSC3(C)CCC(=O)N23)cc1 (stereo unspecified)	none | D3 ag inactive | D2 ag-3 inactive
S=C(NCCCc1ccccc1)NC1CCCCC1	D2 ag-2 37 | D3 ag inactive | D2 ag-3 inactive
COc1ccc(N(Cc2cccs2)C(=O)COc2cc(C)c(Cl)c(C)c2)cc1	none (no result: D2 PAM-1, D2 ag-1, D2 antagonist)
O=C(Cc1csc(Nc2nc(=S)[nH]c3ccccc23)n1)NCCCN1CCN(c2ccccc2F)CC1	D2 ag-2 47.4, D2 antagonist 67.4 | D3 ag inactive | D2 ag-3 inactive
CC(C)(C)c1ccccc1OCC(O)CN1CCN(c2ccccn2)CC1 (stereo unspecified)	D2 antagonist 62 | D3 ag inconclusive | D2 ag-3 inactive
CC1Cc2cc(S(=O)(=O)CCC(=O)Nc3ccc(Cl)cc3F)ccc2N1C(=O)C1CC1 (stereo unspecified)	none (no result: D2 PAM-1, D2 ag-1, D2 antagonist)
Cc1ccccc1NC(=O)CCn1nc(-c2ccccc2)c2ccccc2c1=O	none (no result: D2 PAM-1, D2 ag-1, D2 antagonist)
COc1cc(C2Nc3cccc4cccc(c34)N2)ccc1OC(C)=O	D2 PAM-1 inconclusive
CCn1c(=O)cc(SCC(=O)N2CCN(C(=O)c3ccco3)CC2)c2ccccc21	none
O=C(CN1C(=O)CCSc2ccccc21)Nc1ccc(C(F)(F)F)cc1	none (no result: D2 PAM-1, D2 ag-1, D2 ag-2, D2 antagonist)
COC(=O)c1ccc(N/C=C/C(=O)c2ccccc2)cc1	none | D3 ag inactive | D2 ag-3 inactive
O=S(=O)(/C=C/c1ccccc1)N1CCN(c2ccccc2)CC1	none
Cc1sc(NC(=O)c2ccco2)c(CN2CCN(c3ccccc3)CC2)c1C	D2 ag-2 41 | D3 ag inactive | D2 ag-3 inactive
O=C(NCCCN1CCN(c2ccccc2)CC1)Nc1ccccc1C(F)(F)F	D2 ag-1 inconclusive, D2 ag-2 78, D2 antagonist 75 | D3 ag inconclusive | D2 ag-3 inactive
OC(COC(c1ccc(Cl)cc1)c1ccc(Cl)cc1)CN1CCN(c2ccccn2)CC1 (stereo unspecified)	D2 ag-2 42 | D3 ag inactive | D2 ag-3 inactive
COc1ccc(CCNC2CCC(c3ccccc3)CC2)cc1 (stereo unspecified)	D2 ag-2 35.7, D2 antagonist 77.7 | D3 ag inactive | D2 ag-3 inactive
COc1cccc(NC(=O)C2CCN(S(=O)(=O)c3ccc4c(c3)CC(C)N4C(C)=O)CC2)c1 (stereo unspecified)	none
CN1CCN(CC(C)(C)NS(=O)(=O)c2ccc(Cl)cc2)CC1	none

High-throughput results (PubChem)
